Screen size: about 76,000 compounds; about 1,900 (2.5%) were called active. Where a call stands in place of a potency, no number is given. Another 5% or so got no clear call; they are omitted. Calls come from the whole dose curve; as a rule, active = well fitted inhibition curve with a large enough effect; inconclusive = small, poorly fitted or top-dose-only effect; inactive = flat fitted curve, though single readings scatter. Only a selection was taken, and actives are over-represented in it overall.
target: Luciferin 4-monooxygenase (Photinus pyralis) (UniProt P08659); assay: Firefly luciferase inhibition profiling of diverse chemical library using quantitative high-throughput screening; note: nearly all actives have a fitted effect of over 65% in size; conditions: purified P. pyralis luciferase, luminescence, biochemical; series mostly up to 115 µM
Sequence (P08659 whole entry, looked up): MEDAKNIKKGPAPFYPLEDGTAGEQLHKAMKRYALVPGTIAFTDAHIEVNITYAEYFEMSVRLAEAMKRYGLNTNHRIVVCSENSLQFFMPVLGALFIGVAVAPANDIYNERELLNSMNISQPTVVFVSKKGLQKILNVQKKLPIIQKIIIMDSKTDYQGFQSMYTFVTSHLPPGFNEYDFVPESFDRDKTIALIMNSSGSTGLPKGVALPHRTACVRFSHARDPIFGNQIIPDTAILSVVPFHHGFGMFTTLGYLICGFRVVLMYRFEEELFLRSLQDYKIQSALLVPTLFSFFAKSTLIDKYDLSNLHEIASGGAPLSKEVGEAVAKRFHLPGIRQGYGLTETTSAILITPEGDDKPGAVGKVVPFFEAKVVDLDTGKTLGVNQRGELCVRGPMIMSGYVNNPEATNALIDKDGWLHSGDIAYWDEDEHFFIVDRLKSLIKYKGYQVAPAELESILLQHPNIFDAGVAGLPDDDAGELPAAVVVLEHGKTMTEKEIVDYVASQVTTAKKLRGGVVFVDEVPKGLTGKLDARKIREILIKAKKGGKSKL
Text: Firefly (Photinus pyralis) luciferase is one of the most commonly used transcriptional reporters for a number of reasons. It is considered one of the more dynamically responsive reporters - that is, responsive to changes in reporter transcription - as it requires no post-translational modifications and is enzymatically active directly after protein synthesis (Wood, 1998). Additionally, the half-life of the luciferase protein is short relative to other reporter-gene products (Wood, 1995). Whereas reporters with long half-lives potentially allow for increased signal due to accumulation of reporter-gene product, once accumulated in the cell, dynamic changes in reporter-gene expression may be difficult to detect(Fan and Wood, 2007; Almond et al., 2004). It has been shown that wild-type P. pyralis luciferase has a half-life of approximately four hours in mammalian cells (Thompson et al., 1991). Firefly luciferase reporter-gene assays are also generally considered one of the most sensitive assay types (Wood, 1995; Wood, 1998). Although light produced in a bioluminescence reaction is of lower intensity than that produced during fluorescence emission, this is offset by little to no background light inherent to luminescent assays. Thus the luciferase reporter can be expressed at much lower levels than fluorescent proteins while still providing robust signal. However, it was initially observed, in 1991, by Thompson et al., that compounds that resemble the substrates of firefly luciferase (FLuc) can act as competitive inhibitors of the enzyme, and that these compounds, upon interaction with luciferase in the cell, can actually stabilize the protein and increase its half-life. Accumulated intracellular FLuc protein can be measured as an increase in luminescence signal, upon addition of detection reagents (which contain high concentrations of FLuc substrates) commonly used in high-throughput screening. In cell-based reporter gene assays that use FLuc as the reporter gene to quantitate the potential influence of a given compound against the target biology, this apparent increase in luminescence can mistakenly be interpreted as identification of a compound that is active against the target of interest. FLuc inhibitory compounds that stabilize the FLuc protein will give an identical read-out, making it difficult to distinguish compounds that are active against the target from those active against FLuc. In summary, the results generated here constitutes a valuable resource for the scientific community and provides insight on identifying compounds with inhibitory activity for the commonly-used reporter, firefly luciferase. References: -Almond, B., Zdanovsky, A., Zdanovskaia, M., Ma, D., Stecha, P., Paguio, A., Garvin, D., and Wood, K. (2004). Introducing the Rapid Response Reporter Vectors. Promega Notes 87, 18-22. -Fan, F., and Wood, K.V. (2007). Bioluminescent assays for high-throughput screening. Assay Drug Dev Technol 5, 127-136. -Thompson, J.F., Hayes, L.S., and Lloyd, D.B. (1991). Modulation of firefly luciferase stability and impact on studies of gene regulation. Gene 103, 171-177. -Wood, K.V. (1998). The chemistry of bioluminescent reporter assays. Promega Notes 65, 14-20. -Wood, K.V. (1995). Marker proteins for gene expression. Curr Opin Biotechnol 6, 50-58.
Reagents: 50mM Tris acetate, pH 7.5; 10mM Mg acetate; 10uM D-luciferin (Sigma #L9504); 10uM ATP; 0.01% Tween-20; 0.05% BSA; 10nM P. pyralis luciferase (Sigma #L9506) Control compounds used were two known firefly luciferase inhibitors (compounds (2) and (5) in Auld et al., 2010), and DMSO. Assay Summary: Three microliters containing firefly luciferase substrates in buffer (final concentrations: 50mM Tris acetate, pH 7.5, 10mM Mg acetate, 0.01% Tween-20, 0.05% BSA, 10uM D-luciferin, and 10uM ATP) are dispensed into each well of a Greiner white, solid-bottom 1536-well format plate using a flying reagent dispenser (FRD). […]

Row | Structure (SMILES) | Potency
1 | Cc1ccc(NC(=O)Nc2ccc(C)n(CC(=O)NCCN3CCCC3)c2=O)cc1 | 14.1 µM (active)
2 | O=C(c1ccc2c(c1)OCO2)N1CCCC2(CN[S+](=O)([O-])c3ccccc3N2)C1 (stereo not drawn) | inactive
3 | CN1C(=O)C(CC(=O)N2CCC(C#N)CC2)(Cc2ccccc2)c2ccccc21 (stereo not drawn) | inactive
4 | NC(=O)c1cccc(-c2ncc3c(n2)OCCN(c2cccc(C(F)(F)F)c2)C3=O)c1 | inactive
5 | COCCn1c(=O)n([C@H]2CCCN(C(=O)c3cc4ccccc4[nH]3)C2)c2ncccc21 | inactive
6 | COc1ccc(CC(=O)NC[C@@H]2C=C(C)[C@H](Cc3nc4ccncc4[nH]3)C[C@H]2C(C)C)cc1 | inactive
7 | COc1ccc(CC(=O)NC2CCCc3c2[nH]c2ccccc32)cc1 (stereo not drawn) | inactive
8 | COc1cc(F)ccc1-c1ccnc2nc(C(C)C)nn12 | inactive
9 | CC(C)CNc1ccc2nnc(-c3ccccn3)n2n1 | inactive
10 | O=C(Nc1cccnc1)O[C@H]1COCCN(c2nc3ccccc3s2)C1 | inactive
11 | CC(=O)N1CCc2ccc(C(=O)N3CCCCCC3)cc21 | inactive
12 | C=CCC1(OC)CCN(C(=O)c2cnn3cc(CN(CC)CC)cnc23)CC1 | inactive
13 | Cc1cccc(CN2C[C@@H]3C(=O)N(Cc4ccc5c(c4)OCO5)C(=O)[C@@H]3C2)c1 | inactive
14 | Cc1ccc(S(=O)(=O)Nc2ccc(C)n(CC(=O)NCc3cccc(F)c3)c2=O)cc1 | inactive
15 | COc1ccc(C)cc1NC(=O)Nc1cccc(-c2ccc(N3CCCCC3)nn2)c1 | 0.282 µM (active)
16 | Cc1cccc(-c2cc(C3CCN(S(=O)(=O)c4cccc(C#N)c4)CC3)[nH]n2)c1 | inactive
17 | Cc1nccn1CC1(CNc2ccncn2)CC1 | inactive
18 | Cc1ccc(C(=O)N[C@H]2CO[C@H]3[C@@H]2OC[C@@H]3n2nnnc2Oc2ccc(-n3ccnc3)cc2)cc1 | inactive
19 | CN(C)Cc1nnc(C2CCCN(C(=O)C3(N)CCNCC3)C2)n1C (stereo not drawn) | inactive
20 | COc1ccc(NC(=O)CCC2CCN(S(=O)(=O)c3ccc(C)cc3)CC2)cc1F | inactive
21 | O=C(NCc1ccccc1)NC1CCc2nn(CC3CC3)c(=O)n2CC1 (stereo not drawn) | inactive

Row | Structure (SMILES) | Potency
22 | O=C(Nc1ccc(Cl)cc1)c1nc2c(o1)CCN(Cc1ccsc1)CC2 | 17.8 µM (active)
23 | Cc1nn(-c2ccc(C(C)C)cc2)c(C)c1[C@@H]1C=C[C@@H](NC(=O)CC2(CC(=O)O)CCCC2)C1 | 35.5 µM (active)
24 | O=C(NCc1ccnc2[nH]ccc12)c1ccccn1 | 28.2 µM (active)
25 | O=C(c1ccc(F)cc1)N1CCC2(CC1)CCN(Cc1cccs1)c1ccccc1O2 | inactive
26 | CSCc1ccc(C(=O)N[C@H]2[C@@H]3CCO[C@@H]3[C@@H]2C2CCCC2)o1 | inactive
27 | CN1c2cc(C(=O)N3CCC(C(N)=O)CC3)ccc2C(=O)N2CCCCC21 (stereo not drawn) | inactive
28 | COc1ccc(-c2nc3ccncc3[nH]2)cc1 | 31.6 µM (active)
29 | Cc1cccc(C(=O)N2CCCC(C(=O)N3CCN(c4ccccn4)CC3)CCNC(=O)CC2)c1 (stereo not drawn) | inactive
30 | CSc1ccc(CNC(=O)c2noc(-c3ccc(C)cc3)n2)cc1 | inactive
31 | CC(C)Oc1cccc(-c2nc(C(=O)NCc3ccc(F)cc3)cs2)c1 | inactive
32 | CC(C)CCN1CCC2(CC1)C(=O)NCN2Cc1ccc(Cl)cc1 | inactive
33 | COCC1CN(C(=O)c2cc(C)n(C)n2)CC12CCNCC2 (stereo not drawn) | inactive
34 | O=C(Nc1ccccc1)N1CCC2(CC1)CC(Cc1ccccc1)=NO2 | inactive
35 | Cc1ccc(C(=O)NC2CCN(c3cc(-c4cccs4)[nH]n3)C2)cc1 (stereo not drawn) | inactive
36 | COCCc1noc(CC2CCOC3(CCN(C(=O)C4CCCC4)CC3)C2)n1 (stereo not drawn) | inactive
37 | CCOc1ccccc1-c1noc(-c2nnn3c2COC(c2ccc(Cl)cc2)C3)n1 (stereo not drawn) | inactive
38 | Cc1nn2c(c1-c1ccccc1C(C)C)N(C(=O)c1cccc(C#N)c1)CCC2 | inactive
39 | O=C(NCc1nnc2c(-c3nc(C4CC4)no3)cccn12)c1cccnc1 | inactive
40 | O=C(Nc1ccc(Cl)cc1)C1CCN(C(=O)c2ncn3c2COC(c2ccc(F)cc2)C3)CC1 (stereo not drawn) | 22.4 µM (active)
41 | CCC1(N2CCN(C(=O)c3ccc(N(C)C)cc3)CC2)CCN(S(C)(=O)=O)C1 (stereo not drawn) | inactive
42 | CCN1C(=O)CCN(C(=O)CCc2ccc(OC)cc2)CC12CCOCC2 | inactive

Row | Structure (SMILES) | Potency
43 | CSCCNC(=O)c1coc(CN2CCN(C/C=C/c3ccccc3)CC2)n1 | inactive
44 | Cc1cc(NC(=O)c2ccc3c(c2)N(C)C2CCCCCN2C3=O)ccc1F (stereo not drawn) | 17.8 µM (active)
45 | COc1ccc(-c2ncc3c(n2)OCCN(Cc2ccccc2)C3=O)cn1 | 15.8 µM (active)
46 | O=C(Nc1cccc(Br)c1)C1CC(=O)N(c2n[nH]c3cccc(F)c23)C1 (stereo not drawn) | inactive
47 | CC(C)(C)c1ccc(N2C(=O)[C@@H]3C[C@@H](NC(=O)[C@@H](O)c4ccccc4)CCN3C2=O)cc1 | 35.5 µM (active)
48 | COc1ccc(OC)c(S(=O)(=O)N2CCCCCCNC(=O)CC2c2ccccc2)c1 (stereo not drawn) | inactive
49 | O=C(CCC1CCCC1)N1CCC2(CC1)CC(O)CCO2 (stereo not drawn) | inactive
50 | CCN1c2cc(C(=O)Nc3ccc(SC)cc3)ccc2C(=O)N2CCCCCC21 (stereo not drawn) | inactive
51 | O=[S+]([O-])(Nc1ccccc1)c1ccc2c(c1)OCCN(CC1CC1)C2 | inactive
52 | COc1cccc(-c2nc3ccc(-c4ccc5c(c4)OCO5)cc3o2)c1OC | 1.12 µM (active)
53 | COc1cccc(-c2cc(C(=O)NCc3cc(C)on3)c3c(c2)N(C)CCO3)c1OC | inactive
54 | CCCCc1nc2cc(C(=O)N3CCCC3c3cc(C(C)C)on3)ccc2o1 (stereo not drawn) | inactive
55 | COc1ccc(C2Cn3cnc(C(=O)N4CCC(C(=O)NCc5cccc(F)c5)CC4)c3CO2)cc1 (stereo not drawn) | inactive
56 | CC(C)NC(=O)N1CCC[C@@H](O)[C@H](NC(=O)c2ccc(OCC(N)=O)cc2)C1 | inactive
57 | CC(C)Cn1cncc1CNC(=O)c1ccc2nc(-c3ccc(F)cc3)cn2c1 | 35.5 µM (active)
58 | CC(C)CN1CCN(C2CCOC3(CCN(C(=O)C4CCCC4)CC3)C2)CC1 (stereo not drawn) | inactive
59 | COc1ccc(C2Cn3nnc(C(=O)N4CCN(C(=O)c5cccc(Cl)c5)CC4)c3CO2)cc1 (stereo not drawn) | inactive
60 | O=C(NCc1ccccc1)C1CCN(C(=O)c2ncn3c2COC(c2ccccc2)C3)CC1 (stereo not drawn) | 3.16 µM (active)
61 | CCOc1ccc(C(=O)N2CCC(Cc3nc(C(C)C)no3)CC2)cc1 | inactive
62 | CC(C)c1noc([C@H]2C[C@@H]3C(=O)NCCCCCCN(C(=O)Cc4cccnc4)[C@@H]3C2)n1 | inactive
63 | CC(=O)N1CCC(C(=O)NCC2CCN(c3cc(-c4ccc(C)cc4)[nH]n3)CC2)CC1 | inactive
